Experimental data as given in PubChem BioAssay.
The source made the active and inactive calls. Unless noted, how the calls were made is not given here.

Columns and labels:
[1] = A549 cell viability effects, profiling panel, calcein-AM fluorescence, 48 h, basal (AID 1162); settings: higher = more signal; further: test concentration not given here
[2] = adipocyte viability effects, profiling panel, cell-based, 3T3-L1 adipocytes, calcein-AM fluorescence, 48 h, basal (AID 1163); settings: 3T3-L1 adipocytes viability, higher = more signal; further: test concentration not given here
[3] = HepG2 cell viability effects, profiling panel, calcein-AM fluorescence, 48 h, basal (AID 1164); settings: higher = more signal; further: test concentration not given here
[4] = MM1S cell viability effects, profiling panel, calcein-AM fluorescence, 48 h, basal (AID 1165); settings: higher = more signal;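 further: viability of MM1S multiple myeloma cells under basal unstimulated conditions; test concentration not given here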
[5] = basal RPMI8226 viability, no added stimulus, profiling panel, cell-based, calcein-AM fluorescence, 48 h, PK04 Diversity Set (AID 1166); settings: RPMI8226 myeloma viability, higher = more signal;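 further: cells grown under basal conditions without added stimulus; test concentration not given here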
[6] = basal HepG2 mitochondrial membrane potential changes, profiling panel, cell-based, JC-1 fluorescence, 24 h, 100 nL compound (AID 1167); settings: higher = more signal; further: test concentration not given here
[7] = basal 3T3-L1 adipocyte mitochondrial potential changes, profiling panel, cell-based, JC-1 fluorescence, 3T3-L1 adipocytes, 24 h, 100 nL compound (AID 1168); settings: JC-1 mitochondrial fluorescence, higher = more signal, called active from +8 up or from −8 down; further: test concentration not given here
[8] = basal RPMI8226 mitochondrial membrane potential changes, profiling panel, cell-based, JC-1 fluorescence, 24 h, 100 nL compound (AID 1169); settings: RPMI8226 myeloma, JC-1 mitochondrial potential fluorescence, higher = more signal; further: test concentration not given here
[9] = basal MM1S mitochondrial membrane potential changes, profiling panel, cell-based, JC-1 fluorescence, 24 h, 100 nL compound (AID 1170); settings: higher = more signal; further: test concentration not given here
[10] = A549 lung cancer cell viability effects, profiling panel, resazurin fluorescence, 24 h, PK04 Diversity Set (AID 1171); settings: higher = more signal, called active from +8 up or from −8 down; further: test concentration not given here
[11] = HepG2 liver cancer cell viability effects, profiling panel, resazurin fluorescence, 24 h, PK04 Diversity Set (AID 1172); settings: higher = more signal; further: test concentration not given here
[12] = basal S. cerevisiae growth modulation, no modifier, primary screen, OD600, strain BY4716, 24 h, basal condition (AID 1173); settings: OD600, 24 h, higher = more signal, called active from +8 up or from −8 down
[13] = MM1S myeloma cell viability, profiling panel, resazurin fluorescence, basal, 24 h, PK04 Diversity Set (AID 1174); settings: higher = more signal, called active from +8 up or from −8 down;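 further: MM1S multiple myeloma cell line; test concentration not given here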
[14] = biological target: Dihydroorotate dehydrogenase (quinone), mitochondrial (Plasmodium falciparum (isolate 3D7)) (UniProt Q08210); experiment: PfDHODH enzyme inhibitors, primary screen, biochemical, C-terminal His tag, absorbance 600 nm (AID 1175); settings: DCIP absorbance 600 nm, higher = more signal, called active from +8 up or from −8 down;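 further: recombinant parasite enzyme with a five histidine tag at its C terminus; test concentration not given here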
[15] = P. aeruginosa biofilm formation inhibitors, primary screen, strain PAO1, LB-PBS medium, absorbance 600 nm (AID 1176); further: test concentration not given here; settings: P. aeruginosa PAO1 growth/biofilm, A600, 12 h; higher = more signal
[16] = S. cerevisiae RM11-1a growth modifiers, primary screen, strain RM11-1a, OD600, basal, 24 h (AID 1177); settings: OD600, 24 h, higher = more signal, called active from +8 up or from −8 down;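 further: cultures grown under basal conditions with no added stressor; test concentration not given here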
[17] = E. coli acrAB mutant growth effects, primary screen, E. coli filamentation inducers, strain DRC39, OD650, 24 h (AID 1178); settings: higher = more signal, called active from +8 up or from −8 down;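 further: growth measured as culture turbidity by optical density at 650 nm; test concentration not given here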
[18] = E. coli acrAB mutant growth effects, primary screen, E. coli filamentation inducers, strain DRC39, OD650, 48 h (AID 1179);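 further: screen aims at cell division blockers that make cells filament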; settings: E. coli DRC39 delta-acrAB growth, higher = more signal, called active from +8 up or from −8 down
[19] = RPMI8226 myeloma cell viability, profiling panel, resazurin fluorescence, basal, 24 h, PK04 Diversity Set (AID 1180); settings: higher = more signal;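 further: RPMI8826 multiple myeloma cell line at 5000 cells per well; test concentration not given here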
[20] = biological target: E3 ubiquitin-protein ligase XIAP (Homo sapiens) (UniProt P98170); experiment: XIAP binders, primary screen, biophysical, small-molecule microarray, fluorescence 635 nm (AID 1181); settings: small-molecule microarray binding, higher = more signal;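 further: score merges 667 nm emission and signal to noise over triplicate slides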
Chain of E3 ubiquitin-protein ligase XIAP (Homo sapiens) (P98170 whole entry, looked up): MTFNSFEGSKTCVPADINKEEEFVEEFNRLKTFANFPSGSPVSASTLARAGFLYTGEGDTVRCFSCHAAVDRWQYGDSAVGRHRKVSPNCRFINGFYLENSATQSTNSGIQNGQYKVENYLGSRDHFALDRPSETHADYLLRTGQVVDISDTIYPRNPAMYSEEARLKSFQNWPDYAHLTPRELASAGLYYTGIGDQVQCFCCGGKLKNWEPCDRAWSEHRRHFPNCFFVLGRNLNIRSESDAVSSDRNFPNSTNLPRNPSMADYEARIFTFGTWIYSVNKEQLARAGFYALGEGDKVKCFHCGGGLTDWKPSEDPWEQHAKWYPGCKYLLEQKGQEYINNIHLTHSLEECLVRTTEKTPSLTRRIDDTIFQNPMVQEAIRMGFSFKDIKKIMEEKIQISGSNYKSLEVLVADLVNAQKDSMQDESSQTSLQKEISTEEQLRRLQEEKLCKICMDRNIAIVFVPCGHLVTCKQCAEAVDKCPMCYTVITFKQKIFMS

Chain of Dihydroorotate dehydrogenase (quinone), mitochondrial (Plasmodium falciparum (isolate 3D7)) (Q08210 whole entry, looked up): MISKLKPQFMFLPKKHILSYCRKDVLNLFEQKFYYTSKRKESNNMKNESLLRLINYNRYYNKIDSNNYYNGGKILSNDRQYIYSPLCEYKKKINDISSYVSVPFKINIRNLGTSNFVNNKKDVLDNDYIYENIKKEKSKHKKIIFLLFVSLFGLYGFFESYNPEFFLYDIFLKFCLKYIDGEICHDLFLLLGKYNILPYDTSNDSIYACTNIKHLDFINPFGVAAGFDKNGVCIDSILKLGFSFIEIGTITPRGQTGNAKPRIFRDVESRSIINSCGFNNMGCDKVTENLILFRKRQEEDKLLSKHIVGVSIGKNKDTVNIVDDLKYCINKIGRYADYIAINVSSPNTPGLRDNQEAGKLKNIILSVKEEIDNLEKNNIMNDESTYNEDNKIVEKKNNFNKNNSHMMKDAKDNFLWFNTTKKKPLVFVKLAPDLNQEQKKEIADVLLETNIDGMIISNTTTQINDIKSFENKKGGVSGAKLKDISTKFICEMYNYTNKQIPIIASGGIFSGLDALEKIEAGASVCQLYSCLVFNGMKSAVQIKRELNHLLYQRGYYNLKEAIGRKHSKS

SMILES | z-score [1] | z-score [2] | z-score [3] | z-score [4] | z-score [5] | z-score [6] | z-score [7] | z-score [8] | z-score [9] | z-score [10] | z-score [11] | z-score [12] | z-score [13] | composite z-score [14] | z-score [15] | z-score [16] | z-score [17] | z-score [18] | z-score [19] | composite z-score [20]
C=CCC(OC(C)=O)[C@@H]1[C@@H](N(Cc2cccc3ccccc23)C(=O)c2cccc3ccccc23)c2cc(OCCCO)ccc2N1C(=O)c1ccc2ccccc2c1 (stereo not given in full) | -0.0249 | 0.521 | -0.184 | -0.189 | 0.0694 | 2.48 | -0.419 (inactive) | 0.489 | 0.591 | 0.933 (inactive) | 0.628 | -0.775 (inactive) | 0.62 (inactive) | -0.29 (inactive) | -1.44 (inactive) | -0.646 (inactive) | 0.745 (inactive) | 0.386 (inactive) | -0.0722 | -0.179
C=C(/C(=C/C[C@@H](OC(C)=O)c1ccc(OCCO)cc1)c1cc(C(=O)OC)ccc1OC)C(C)C | 0.679 | -0.345 | 0.747 | -1.83 | -0.385 | 0.149 | -0.852 (inactive) | -0.799 | -0.8 | 0.627 (inactive) | -0.459 | -0.0855 (inactive) | -0.53 (inactive) | -5.7 (inactive) | 0.437 (inactive) | 0.492 (inactive) | -0.0333 (inactive) | 0.0954 (inactive) | -0.161 | 0.0546
CC(C)CCC[C@@H](C)[C@H]1CC[C@@]2(C)C3=C(CC[C@]12C)[C@@]1(C)CC[C@H](OC(=O)c2ccccc2)C(C)(C)C1CC3 (stereo not given in full) | 0.667 | 0.635 | 0.771 | 0.34 | 0.201 | 1.73 | 1.1 (inactive) | -0.671 | -2.12 | 0.774 (inactive) | 0.533 | 0.436 (inactive) | 0.351 (inactive) | -1.48 (inactive) | 0.968 (inactive) | -1.61 (inactive) | 1.94 (inactive) | 1.57 (inactive) | 0.56 | -0.248
CCOC(=O)C=Cc1cc(F)ccc1O | -1.13 | 0.749 | -0.714 | -0.633 | -1.39 | -1.19 | -0.966 (inactive) | 0.287 | -0.0774 | 0.0142 (inactive) | -0.338 | -12.6 (active) | -0.99 (inactive) | -1.09 (inactive) | -0.0727 (inactive) | -23.2 (active) | -1.01 (inactive) | -1.31 (inactive) | -0.935 | -0.196
C=CCC(OC(C)=O)[C@@H]1[C@@H](N(Cc2ccc(-c3cccc(C(F)(F)F)c3)o2)C(=O)Cc2ccc(OC)cc2)c2cc(OCCCO)ccc2N1C(=O)Cc1ccc2ccccc2c1 (stereo not given in full) | 0.553 | 1.78 | 0.73 | -0.499 | -1.14 | 1.94 | -0.3 (inactive) | 0.114 | 0.296 | -0.674 (inactive) | -0.43 | -0.753 (inactive) | 0.0919 (inactive) | 1.02 (inactive) | -0.628 (inactive) | 0.132 (inactive) | 0.532 (inactive) | 0.279 (inactive) | -0.224 | -0.0286
C=C/C=C/[C@@H]1C(=C)CN([C@@H](Cc2ccccc2)C(=O)OC)[C@H]1[C@@H](O)Cc1ccccc1 | 0.192 | -0.47 | 0.438 | -3.04 | -2.15 | -0.28 | 0.147 (inactive) | -0.975 | -2.24 | 0.663 (inactive) | 0.779 | -1.03 (inactive) | -0.196 (inactive) | 0.0865 (inactive) | 0.106 (inactive) | 0.774 (inactive) | 0.18 (inactive) | -0.45 (inactive) | -0.697 | -0.0349
COCCOC(=O)N1C(=O)[C@@]2(c3cc(C#CCCO)ccc31)[C@H](c1ccccc1OCCO)N1[C@H](c3ccccc3)[C@H](c3ccccc3)OC(=O)[C@H]1[C@@H]2C(=O)N1CCCCCCC1 | 0.66 | 0.961 | 1.03 | 0.115 | -0.004 | 0.454 | 0.339 (inactive) | -0.155 | -1.31 | 0.596 (inactive) | 0.543 | 0.971 (inactive) | -0.649 (inactive) | 0.495 (inactive) | 1.32 (inactive) | 2.11 (inactive) | -0.255 (inactive) | 0.343 (inactive) | 0.484 | 0.236
[N-]=[N+]=NCc1ccccc1[C@@H]1OC(c2ccc(OCCCO)cc2)=N[C@]1(Cc1ccccc1N=[N+]=[N-])C(=O)N1CCCCC1 | -0.135 | -0.843 | 0.461 | -2.31 | -3.75 | 0.913 | -0.922 (inactive) | -1.19 | -2.04 | -0.484 (inactive) | 0.56 | -0.139 (inactive) | -1.98 (inactive) | 0.303 (inactive) | 0.327 (inactive) | 1.09 (inactive) | -0.0949 (inactive) | 0.599 (inactive) | -2.88 | 0.172
COc1ccc([Si](C)(C)[C@@H]2[C@@H](CC(=O)N3Cc4ccccc4C[C@H]3CO)O[C@]3(C(=O)N(Cc4ccc(N5CCC5=O)cc4)c4ccccc43)[C@H]2C)cc1 | -0.167 | 0.233 | 0.437 | -0.0069 | -1.76 | 1.13 | 1.37 (inactive) | -0.553 | -0.502 | -0.61 (inactive) | 0.353 | 0.457 (inactive) | -0.736 (inactive) | -3 (inactive) | 1.45 (inactive) | 2.01 (inactive) | 0.7 (inactive) | 0.613 (inactive) | -0.536 | 0.177
